An excerpt weighted towards active compounds, which were near 5.3% of everything screened.
HIF act: HIF pathway transcriptional activators, primary screen, cell-based, U2OS HRE-luciferase, luminescence; AID 1910, 2009; hit rate 0.32% among 300,000; U2OS HRE-luciferase reporter; normalized: DMSO 0%, desferrioxamine 100%; activation, % at 7.5 µM (by protocol);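 active = mean activation of at least 10% of the iron chelator positive control signal, with at least half of replicates also reaching 10%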
M18AAP inhibitor: PfM18AAP inhibitors, malaria aminopeptidase, primary screen, biochemical, QFRET, recombinant enzyme. M18 aspartyl aminopeptidase (Plasmodium falciparum 3D7). H-Glu-NHMec fluorogenic cleavage. inhibition, % at 7.35 µM. hit rate 1.2% among 290,000;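 active = inhibition above the campaign mean inhibition over all tested compounds plus 3 SD, cut at about 28% in these data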;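 also: 0% = plate median of test compound wells and 100% = 2 mM ZnCl2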
ALR H2O2 inh: inhibitors of human ALR sulfhydryl oxidase, primary screen, biochemical, H2O2 detection, HRP-luminol luminescence, single point | purified ALR, DTT oxidation | FAD-linked sulfhydryl oxidase ALR (Homo sapiens), P55789 | hit rate 3.8% among 290,000 | inhibition, % (no concentration beside the values);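 active = mean replicate inhibition above about 79%, with every replicate also reaching it, limit read from the data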
Target sequence (P55789 whole entry, looked up): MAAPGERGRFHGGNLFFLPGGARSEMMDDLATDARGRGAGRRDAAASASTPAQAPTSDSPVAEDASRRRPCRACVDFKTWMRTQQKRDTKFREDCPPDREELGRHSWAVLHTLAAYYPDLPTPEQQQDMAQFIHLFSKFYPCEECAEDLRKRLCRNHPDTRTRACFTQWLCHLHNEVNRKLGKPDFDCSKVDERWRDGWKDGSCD
Mot1-301 SUMO: yeast Mot1-301 growth rescue at high temperature, primary screen, SUMOylation pathway inhibitor project, S. cerevisiae, ATP luminescence, 38.5C. hit rate 1% among 320,000. S. cerevisiae Mot1-301 growth rescue; percent above DMSO median, 100 means doubled. growth rescue, % at 18.8 µM;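 active = every valid replicate shows activation above 250% relative to neutral control wells; inactive = the rest, any valid replicate at or below 250%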;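 also: OY570 slx delta 5 strain wells were the positive control but not used for scaling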
Starred values were filed as active, the others as inactive; ? = inconclusive; / = no result shown.

SMILES | HIF act | M18AAP inhibitor | ALR H2O2 inh | Mot1-301 SUMO
O=C(CSCc1cc(=O)n2ccsc2n1)Nc1ccccc1 | 0 | -8 | 99* | 235
COc1cccc(NC(=O)CN(C)C(=O)CCNS(=O)(=O)c2ccc(C)cc2)c1 | / | / | -3 | 0
Cn1c(=O)c2[nH]c(N=Nc3ccc(N)cc3N)nc2n(C)c1=O | 0 | 26 | 86* | -21
O=C(NC(=S)N1CCN(c2ccc(O)cc2)CC1)c1ccco1 | / | / | 99* | -7
Cc1ccc(C(=O)/C=C/c2ccc3ncccc3c2)cc1 | 3 | 8 | 74 | -18
CCN(CC)c1ccc(/C=N/N2CCOCC2)c(O)c1 | 2 | 12 | ? | 34
Cc1ccc(C(=O)O/N=C(\N)c2ccccn2)c(Cl)c1 | -6 | 1 | 91* | -38
COc1ccc(OCC(=O)NNC(=O)c2ccc3c(=O)n4c(nc3c2)CCC4)cc1 | -1 | 2 | -4 | -7
Oc1c(Br)cc(Br)cc1CNn1cnnc1 | -12 | 11 | 99* | -4
C[N+]1=C(/C=C/Nc2ccccc2Cl)C(C)(C)c2ccccc21 | -1 | -1 | / | -4
Nc1ccc(-c2cc(N)n(-c3ccccc3)n2)cc1 | 0 | 3 | 93* | -8
Fc1ccc(N2CCN(C(=S)NCc3ccco3)CC2)cc1 | 0 | -1 | 42 | 5
O=C(c1ccccc1Br)N1CCN(Cc2ccc3c(c2)OCO3)CC1 | -1 | 6 | / | 186
CC(=O)NC/C(C)=N\Nc1ccc([N+](=O)[O-])cc1 | 0 | 1 | / | 279*
COCCn1c(SCC(=O)N2CCCC2)nnc1-c1ccco1 | 0 | 2 | -1 | 0
O=C(Nc1ccccc1Cl)C1CC(=O)n2c(nc3ccccc32)N1 (configuration not stated) | 0 | -15 | -3 | -22
CCN(CC)c1ccc(/C=N/N2C(C)CCCC2C)c(O)c1 (configuration not stated) | 0 | 17 | 98* | 10
CCC(=O)N/N=C/c1ccc(-c2ccc([N+](=O)[O-])cc2)o1 | 0 | -6 | -4 | 27
COc1ccc(NC(=O)CSc2ncnc3c2cnn3CCc2ccccc2)cc1 | 0 | 0 | 6 | 10
CCN(CCO)c1ncnc2onc(-c3ccc(F)cc3)c12 | 0 | -16 | -5 | -8
CCOc1ccc(NCc2cccn2-c2nnc(N3CCC(C(=O)NCCCN4C(C)CCCC4C)CC3)s2)cc1 (configuration not stated) | / | 1 | 99* | 5
Cc1ccc2c3c([nH]c2c1)C(=O)CC(C)(C)S3 | 1 | 2 | 98* | -3
Cc1nnc(SCC(=O)Nc2nc(-c3ccccc3)cs2)n1N | 1 | 7 | 14 | -16
Cc1ccc(CNC(=O)N2CCN(c3ccc(C)cc3)CC2)cc1 | 0 | 0 | -1 | -12
N#CC1=C(N)SC(N)=C(C#N)C1CCC1CCCCC1 | 0 | 32* | 13 | -3
SMILES | HIF act | M18AAP inhibitor | ALR H2O2 inh | Mot1-301 SUMO
CC(C)c1ccc(/C=C2\SC(=O)N(CC(=O)NCCCn3ccnc3)C2=O)cc1 | 3 | 2 | 99* | 149
N#C/C(=C\c1cccnc1)C(=O)Nc1cccc2ccccc12 | 0 | -15 | 95* | 30
COc1ccc(NC(=O)CSc2nc3[nH]c(=O)[nH]c(=O)c3s2)cc1OC | 0 | 1 | 99* | -4
O=C(O)CCc1ccc(-c2ccccc2)n1NC(=O)c1sc2ccccc2c1Cl | 0 | 4 | 98* | -12
Cc1nc(-c2ccc(F)cc2)c(CC(=O)N(C)CC(=O)Nc2ccc(Br)cc2C)s1 | 0 | / | 63 | 3
CCN1CCN(C(c2ccc(OC)cc2)C(O)C(=O)c2c[nH]c3ccccc23)CC1 (configuration not stated) | 0 | -3 | -8 | /
O=C(Cn1ccnc1)c1ccc(O)c(O)c1 | / | / | 90* | -9
CC1CCCN(C(C(=O)NC2CCCCC2)c2cc3c(cc2[N+](=O)[O-])OCO3)C1 (configuration not stated) | 3 | 7 | 3 | -14
CC(=O)N/C(=C\c1ccccc1)C(=O)OCC(=O)c1ccc(F)cc1 | 0 | / | 3 | -16
CCOC(=O)Cc1csc(NC(=O)CSc2nc(-c3ccccc3)c(C#N)c(=O)[nH]2)n1 | 0 | -9 | 98* | 1
